Results reported in article PMC9838217, “Structure of SALL4 zinc finger domain reveals link between AT-rich DNA binding and Okihiro syndrome”.

What follows are sequences tested against T1, SALL4 ZFC4 WT (HT-SELEX) (Mus musculus, UniProt Q8BX22 870-940) (assay: HT-SELEX; high values mean tight binding). Details: protein: recombinant; vector His6-GST; dsDNA, one strand shown.
T1 sequence: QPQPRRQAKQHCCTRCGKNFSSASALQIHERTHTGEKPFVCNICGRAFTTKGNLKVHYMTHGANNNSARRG
Method in brief: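 A 100 µl reaction of 10 mM Tris–HCl pH 7.5, 50 mM NaCl, poly(dI-dC) and DTT held purified recombinant mouse SALL4 zinc finger cluster 4 (residues 870–940, 1 µg) and library DNA (1.5 µg first cycle, 200 ng later) for 10 min at room temperature. Complexes captured on Ni2+ beads were washed, PCR-amplified and reselected for up to 6 cycles, in triplicate, then MiSeq-sequenced and scanned for 6-mers. Binding signal is the read fraction of each canonical k-mer expressed as fold change over the initial random library.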

Sequence | binding signal
AACAAT | 2.06 ± 0.132 fold-change vs cycle 0
GAGGAC | 0.456 ± 0.0333 fold-change vs cycle 0
AGGTTC | 0.828 ± 0.0497 fold-change vs cycle 0
AACAGT | 1.28 ± 0.0479 fold-change vs cycle 0
AGCCTA | 0.614 ± 0.0322 fold-change vs cycle 0
AGACCC | 0.415 ± 0.0196 fold-change vs cycle 0
ATCGTG | 0.701 ± 0.0455 fold-change vs cycle 0
ATAACG | 1.39 ± 0.0783 fold-change vs cycle 0
ATGATA | 2.72 ± 0.227 fold-change vs cycle 0
CAACTA | 1.19 ± 0.0469 fold-change vs cycle 0
CATTAA | 2.01 ± 0.0894 fold-change vs cycle 0
CTTACC | 0.909 ± 0.0427 fold-change vs cycle 0
GAACCC | 0.462 ± 0.0176 fold-change vs cycle 0
AAAGAA | 1.95 ± 0.101 fold-change vs cycle 0
AGGCTC | 0.313 ± 0.0334 fold-change vs cycle 0
ACCTAA | 1.36 ± 0.0814 fold-change vs cycle 0
GACTGC | 0.3204 ± 0.00172 fold-change vs cycle 0
CCTGTC | 0.437 ± 0.00717 fold-change vs cycle 0
CAAATA | 1.9 ± 0.117 fold-change vs cycle 0
ATGTAC | 1.295 ± 0.0117 fold-change vs cycle 0

Sequence | binding signal
AACACG | 0.6337 ± 0.00219 fold-change vs cycle 0
CATTGC | 0.645 ± 0.0305 fold-change vs cycle 0
GAATCC | 0.85 ± 0.00926 fold-change vs cycle 0
AAATAT | 5.57 ± 0.542 fold-change vs cycle 0
GAGCAA | 0.613 ± 0.0271 fold-change vs cycle 0
CAAAAC | 0.936 ± 0.0391 fold-change vs cycle 0
AACACT | 1.28 ± 0.027 fold-change vs cycle 0
GGAACA | 0.762 ± 0.0355 fold-change vs cycle 0
CTCTCA | 0.878 ± 0.0209 fold-change vs cycle 0
GAGAAA | 1.28 ± 0.0744 fold-change vs cycle 0
ACTGGA | 0.84 ± 0.022 fold-change vs cycle 0
CTATAC | 1.32 ± 0.0145 fold-change vs cycle 0
GCCTAC | 0.304 ± 0.0224 fold-change vs cycle 0
ATCGCA | 0.515 ± 0.00556 fold-change vs cycle 0
AATTAA | 3.49 ± 0.279 fold-change vs cycle 0
CCGAAG | 0.38 ± 0.0225 fold-change vs cycle 0
CCCAAA | 0.588 ± 0.013 fold-change vs cycle 0
CACAAC | 0.647 ± 0.0332 fold-change vs cycle 0
ATGCGA | 0.525 ± 0.0387 fold-change vs cycle 0
ATACAA | 2 ± 0.0726 fold-change vs cycle 0
